# Assay results reported in PubChem BioAssay AID1159580 (chemical genetic matrix, 2015).
# The whole screen tested about 5,500 compounds, of which about 2,000 (36%) were called active. Another 18% or so got no clear call; they are omitted. This is one part of the list. Values without a mark were called inactive. No stated cut-off is given here; in the data, active means normalized growth mostly below about 0.91 (no sharp cut-off); inconclusive means no clear call, values can overlap the other calls; inactive means mostly above about 0.92.
# Experiment: chemical genetic growth profiling, strain panel (AID 1159580);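 further: tested at 20 µM; growth read once vehicle control cultures reached saturation at 30 °C; 1 = growth at the plate median or of vehicle wells; lower values mean less growth of the strain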
# Conditions: growth OD
smiles,measurement,setting,value
O=c1c(O)c(-c2ccccc2)oc2cc(O)ccc12,normalized growth,"S. cerevisiae deletion strains, locus YKL009W, strain mrt4, hits give low values",0.932
same,normalized growth,"S. cerevisiae deletion strains, locus YKL068W, hits give low values",0.948
same,normalized growth,"S. cerevisiae deletion strains, locus YKL085W, strain MDH1 (second series), hits give low values",0.911 (active)
same,normalized growth,"S. cerevisiae deletion strains, locus YKL085W, strain MDH1, hits give low values",0.911 (active)
same,normalized growth,"S. cerevisiae deletion strains, locus YKL160W, strain elf1, hits give low values",0.772 (active)
same,normalized growth,"S. cerevisiae deletion strains, locus YKL190W, strain CNB1, hits give low values",0.4 (active)
same,normalized growth,"S. cerevisiae deletion strains, locus YKR001C, strain vps1, hits give low values",0.708 (active)
same,normalized growth,"S. cerevisiae deletion strains, locus YKR026C, strain gcn3, hits give low values",0.879 (active)
same,normalized growth,"S. cerevisiae deletion strains, locus YKR091W, strain srl3, hits give low values",0.834 (active)
same,normalized growth,"S. cerevisiae deletion strains, locus YLL001W, strain dnm1, hits give low values",0.827 (active)
same,normalized growth,"S. cerevisiae deletion strains, locus YLL026W, hits give low values",0.558 (active)
same,normalized growth,"S. cerevisiae deletion strains, locus YLL041C, strain sdh2, hits give low values",0.85 (active)
same,normalized growth,"S. cerevisiae deletion strains, locus YLR027C, strain aat2, hits give low values",0.701 (active)
same,normalized growth,"S. cerevisiae deletion strains, locus YLR039C, strain RIC1, hits give low values",0.236 (active)
same,normalized growth,"S. cerevisiae deletion strains, locus YLR058C, strain SHM2, hits give low values",0.514 (active)
same,normalized growth,"S. cerevisiae deletion strains, locus YLR102C, strain apc9, hits give low values",0.935
same,normalized growth,"S. cerevisiae deletion strains, locus YLR113W, strain HOG1, hits give low values",1
same,normalized growth,"S. cerevisiae deletion strains, locus YLR221C, strain rsa3, hits give low values",0.759 (active)
same,normalized growth,"S. cerevisiae deletion strains, locus YLR258W, strain gsy2, hits give low values",0.699 (active)
same,normalized growth,"S. cerevisiae deletion strains, locus YLR262C, strain YPT6 (second series), hits give low values",0.341 (active)
same,normalized growth,"S. cerevisiae deletion strains, locus YLR262C, strain YPT6, hits give low values",0.263 (active)
same,normalized growth,"S. cerevisiae deletion strains, locus YLR268W, strain sec22, hits give low values",0.62 (active)
same,normalized growth,"S. cerevisiae deletion strains, locus YLR320W, strain mms22, hits give low values",0.674 (active)
same,normalized growth,"S. cerevisiae deletion strains, locus YLR330W, strain CHS5, hits give low values",0.663 (active)
same,normalized growth,"S. cerevisiae deletion strains, locus YLR342W, strain FKS1 (second series), hits give low values",0.51 (active)
same,normalized growth,"S. cerevisiae deletion strains, locus YLR342W, strain FKS1, hits give low values",0.765 (active)
same,normalized growth,"S. cerevisiae deletion strains, locus YLR357W, strain rsc2, hits give low values",0.717 (active)
same,normalized growth,"S. cerevisiae deletion strains, locus YLR370C, strain arc18, hits give low values",0.738 (active)
same,normalized growth,"S. cerevisiae deletion strains, locus YLR371W, strain rom2, hits give low values",0.636 (active)
same,normalized growth,"S. cerevisiae deletion strains, locus YLR384C, strain iki3, hits give low values",0.906 (active)
same,normalized growth,"S. cerevisiae deletion strains, locus YLR418C, strain cdc73, hits give low values",0.357 (active)
same,normalized growth,"S. cerevisiae deletion strains, locus YML016C, strain PPZ1, hits give low values",0.455 (active)
same,normalized growth,"S. cerevisiae deletion strains, locus YML032C, strain rad52, hits give low values",0.872 (active)
same,normalized growth,"S. cerevisiae deletion strains, locus YML120C, strain ndi1, hits give low values",0.887 (active)
same,normalized growth,"S. cerevisiae deletion strains, locus YML124C, strain tub3, hits give low values",0.827 (active)
same,normalized growth,"S. cerevisiae deletion strains, locus YMR058W, strain fet3, hits give low values",0.104 (active)
same,normalized growth,"S. cerevisiae deletion strains, locus YMR078C, strain ctf18, hits give low values",0.909 (active)
same,normalized growth,"S. cerevisiae deletion strains, locus YMR125W, strain sto1, hits give low values",0.929
same,normalized growth,"S. cerevisiae deletion strains, locus YMR129W, hits give low values",0.838 (active)
same,normalized growth,"S. cerevisiae deletion strains, locus YMR205C, strain PFK2, hits give low values",0.639 (active)
same,normalized growth,"S. cerevisiae deletion strains, locus YMR223W, strain ubp8, hits give low values",0.685 (active)
same,normalized growth,"S. cerevisiae deletion strains, locus YMR231W, strain pep5, hits give low values",0.336 (active)
same,normalized growth,"S. cerevisiae deletion strains, locus YMR307W, strain GAS1, hits give low values",0.328 (active)
same,normalized growth,"S. cerevisiae deletion strains, locus YNL067W, strain RPL9B, hits give low values",0.496 (active)
same,normalized growth,"S. cerevisiae deletion strains, locus YNL071W, strain lat1, hits give low values",0.709 (active)
same,normalized growth,"S. cerevisiae deletion strains, locus YNL128W, strain TEP1, hits give low values",0.319 (active)
same,normalized growth,"S. cerevisiae deletion strains, locus YNL153C, strain GIM3, hits give low values",0.577 (active)
same,normalized growth,"S. cerevisiae deletion strains, locus YNL183C, strain NPR1, hits give low values",0.98
same,normalized growth,"S. cerevisiae deletion strains, locus YNL209W, strain ssb2, hits give low values",0.335 (active)
same,normalized growth,"S. cerevisiae deletion strains, locus YNL233W, strain BNI4, hits give low values",0.479 (active)
same,normalized growth,"S. cerevisiae deletion strains, locus YNL248C, strain rpa49, hits give low values",0.859 (active)
same,normalized growth,"S. cerevisiae deletion strains, locus YNL250W, strain rad50, hits give low values",0.927
same,normalized growth,"S. cerevisiae deletion strains, locus YNL271C, strain bni1, hits give low values",0.858 (active)
same,normalized growth,"S. cerevisiae deletion strains, locus YNL298W, strain CLA4, hits give low values",0.914
same,normalized growth,"S. cerevisiae deletion strains, locus YNL307C, strain MCK1, hits give low values",0.745 (active)
same,normalized growth,"S. cerevisiae deletion strains, locus YNL322C, strain KRE1 (second series), hits give low values",0.971
same,normalized growth,"S. cerevisiae deletion strains, locus YNL322C, strain KRE1, hits give low values",0.415 (active)
same,normalized growth,"S. cerevisiae deletion strains, locus YNR049C, strain mso1, hits give low values",0.895 (active)
same,normalized growth,"S. cerevisiae deletion strains, locus YNR052C, strain pop2, hits give low values",0.713 (active)
same,normalized growth,"S. cerevisiae deletion strains, locus YOL006C, strain TOP1, hits give low values",0.167 (active)
same,normalized growth,"S. cerevisiae deletion strains, locus YOL012C, strain htz1",0.446
same,normalized growth,"S. cerevisiae deletion strains, locus YOL147C, strain pex11, hits give low values",0.914 (active)
same,normalized growth,"S. cerevisiae deletion strains, locus YOR001W, strain rrp6, hits give low values",0.873 (active)
same,normalized growth,"S. cerevisiae deletion strains, locus YOR061W, strain CKA2, hits give low values",0.682 (active)
same,normalized growth,"S. cerevisiae deletion strains, locus YOR069W, strain VPS5, hits give low values",0.614 (active)
same,normalized growth,"S. cerevisiae deletion strains, locus YOR070C, strain gyp1, hits give low values",0.739 (active)
same,normalized growth,"S. cerevisiae deletion strains, locus YOR080W, strain dia2, hits give low values",0.777 (active)
same,normalized growth,"S. cerevisiae deletion strains, locus YOR083W, strain WHI5, hits give low values",0.695 (active)
same,normalized growth,"S. cerevisiae deletion strains, locus YOR106W, strain vam3, hits give low values",0.27 (active)
same,normalized growth,"S. cerevisiae deletion strains, locus YOR136W, strain idh2, hits give low values",0.909 (active)
same,normalized growth,"S. cerevisiae deletion strains, locus YOR144C, strain elg1, hits give low values",0.94
same,normalized growth,"S. cerevisiae deletion strains, locus YOR184W, strain ser1, hits give low values",0.5 (active)
same,normalized growth,"S. cerevisiae deletion strains, locus YOR231W, strain MKK1, hits give low values",1.03
same,normalized growth,"S. cerevisiae deletion strains, locus YOR265W, strain rbl2, hits give low values",0.71 (active)
same,normalized growth,"S. cerevisiae deletion strains, locus YOR270C, strain vph1, hits give low values",0.306 (active)
same,normalized growth,"S. cerevisiae deletion strains, locus YOR290C, strain snf2, hits give low values",0.754 (active)
same,normalized growth,"S. cerevisiae deletion strains, locus YOR316C, strain cot1, hits give low values",0.903 (active)
same,normalized growth,"S. cerevisiae deletion strains, locus YPL051W, strain arl3, hits give low values",0.439 (active)
same,normalized growth,"S. cerevisiae deletion strains, locus YPL055C, strain LGE1, hits give low values",0.363 (active)
same,normalized growth,"S. cerevisiae deletion strains, locus YPL078C, strain atp4, hits give low values",0.845 (active)
same,normalized growth,"S. cerevisiae deletion strains, locus YPL106C, strain sse1, hits give low values",0.65 (active)
same,normalized growth,"S. cerevisiae deletion strains, locus YPL240C, strain hsp82, hits give low values",0.81 (active)
same,normalized growth,"S. cerevisiae deletion strains, locus YPL241C, strain CIN2, hits give low values",0.719 (active)
same,normalized growth,"S. cerevisiae deletion strains, locus YPL256C, strain CLN2, hits give low values",1.06
same,normalized growth,"S. cerevisiae deletion strains, locus YPR119W, strain clb2, hits give low values",0.931 (active)
same,normalized growth,"S. cerevisiae deletion strains, locus YPR141C, strain kar3, hits give low values",0.942
same,normalized growth,"S. cerevisiae deletion strains, locus YPR163C, strain tif3, hits give low values",0.844 (active)
same,normalized growth,"S. cerevisiae deletion strains, locus YPR167C, strain met16, hits give low values",0.734 (active)
same,normalized growth,"S. cerevisiae deletion strains, strain wtn01, hits give low values",0.751 (active)
same,normalized growth,"S. cerevisiae strains, strain wild type, hits give low values",0.246 (active)
